Results as given in PubChem BioAssay (NCATS).
Values joined by “and” are separate entries in the source; they are usually repeats but may differ in a detail not shown here. Identical values can stand only once. Records with an inconclusive call do not appear. Active and inactive are the calls of the source. Unless noted, calls come from the whole dose curve.

Key:
[1] = biological target: Estrogen receptor (Homo sapiens) (UniProt P03372); test: qHTS assay for small molecule antagonists of estrogen receptor alpha signaling (AID 588513; active = well fitted curve in the direction sought with a large enough effect in the signal ratio, with a control signal flat, not every such curve was filed as active; the % refers to the signal ratio; note: % is set by controls: 0 for no effect and ±100 for the full control effect)
Outline: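 ER-alpha-UAS-bla GripTite HEK 293 cells in 2% charcoal/dextran-treated FBS medium; compounds titrated (1:2, duplicate), then stimulated with 0.5 nM 17-beta-estradiol for 18 h at 37C. CCF4 beta-lactamase fluorescence; Hill-fit IC50 and efficacy.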

[2] = biological target: Estrogen receptor (Homo sapiens) (UniProt P03372); test: qHTS assay for small molecule agonists of estrogen receptor alpha signaling (AID 588514);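 note: 0% = vehicle only and 100% = reference agonist; nearly all actives have a fitted effect of over 70% in size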
Outline: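 ER-alpha-UAS-bla GripTite HEK 293 cells in medium with 2% charcoal/dextran-treated FBS were treated with compound titrations at 37 C for 18 hrs; beta-lactamase reporter read by CCF4 fluorescence after 2 hrs at RT.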

[3] = biological target: Bile acid receptor (Homo sapiens) (UniProt Q96RI1); test: qHTS assay for small molecule antagonists of farnesoid X receptor signaling (AID 588526); note: % is set by controls: 0 for no effect and ±100 for the full control effect
Outline: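 Concentration-response titrations were fitted to the Hill equation for half-maximal inhibition and maximal response, with data normalised to 50 uM chenodeoxycholic acid and DMSO control wells. Cells: FXR-UAS-bla HEK293T, dialyzed FBS.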

[4] = biological target: Peroxisome proliferator-activated receptor delta (Homo sapiens) (UniProt Q03181); test: qHTS assay for small molecule agonists of peroxisome proliferator-activated receptor delta signaling (AID 588534);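 note: 0% = DMSO basal wells and 100% = positive control agonist at 10 µM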
Outline: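 Cell-based beta-lactamase reporter assay run in agonist mode: cells seeded and incubated 5 hrs at 37 C, compounds added and incubated 18 hrs at 37 C. CCF4 dye fluorescence read after 2 hrs at RT; EC50 and efficacy from Hill fits.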

[5] = qHTS assay for small molecule antagonists of peroxisome proliferator-activated receptor delta signaling (AID 588535; active = well fitted inhibition curve with a large enough effect in the signal ratio, with a control signal flat, not every such curve was filed as active; the % refers to the signal ratio;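 for max response: cells co-treated with a PPAR-delta agonist as stimulator during compound exposure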); conditions: HEK293T PPARd-UAS-bla, beta-lactamase FRET ratio, 18 h; 460 nm channel
Outline: (§1)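 GeneBLAzer PPAR-delta-UAS-bla HEK293T cells in medium with 2% charcoal/dextran FBS were preincubated 5 hrs at 37 C, then given compounds, incubated 18 hrs at 37 C, and read by CCF4 beta-lactamase fluorescence; IC50 from Hill fits.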

[6] = biological target: Peroxisome proliferator-activated receptor delta (Homo sapiens) (UniProt Q03181); test: as above
Outline: as §1

[7] = biological target: Peroxisome proliferator-activated receptor gamma (Homo sapiens) (UniProt P37231); test: qHTS assay for small molecule agonists of peroxisome proliferator-activated receptor gamma signaling (AID 588536; active = well fitted curve in the direction sought with a large enough effect in the signal ratio, with a control signal flat, not every such curve was filed as active; the % refers to the signal ratio;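 note: 0% = DMSO basal wells and 100% = rosiglitazone at 2 µM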)
Outline: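 Ratiometric blue/green fluorescence (405 nm excitation; 460 and 530 nm emission) from CCF4-loaded HEK293 reporter cells serves as signal. Exposure to test compounds lasts 16 h at 37 C in medium containing 1% charcoal/dextran-treated serum.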

[8] = biological target: Peroxisome proliferator-activated receptor gamma (Homo sapiens) (UniProt P37231); test: qHTS assay for small molecule antagonists of peroxisome proliferator-activated receptor gamma signaling (AID 588537; active = well fitted inhibition curve with a large enough effect in the signal ratio, with a control signal flat, not every such curve was filed as active; the % refers to the signal ratio; note: potency is the fitted concentration of half-maximal effect)
Outline: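 PPAR-gamma-UAS-bla HEK293 cells (3000/well, 1% charcoal/dextran-stripped FBS) were preincubated 6-6.5 h at 37 C, given titrated compounds, then stimulated with 50 nM rosiglitazone for 16 h. Beta-lactamase activity was read with CCF4 dye; IC50 came from Hill fits.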

[9] = biological target: Vitamin D3 receptor (Homo sapiens) (UniProt P11473); test: qHTS assay for small molecule antagonists of vitamin D receptor signaling (AID 588541);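 note: receptor activated by calcitriol during compound treatment; series mostly up to about 77 µM; % is set by controls: 0 for no effect and ±100 for the full control effect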
Outline: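 VDR-UAS-bla HEK293T cells (2000/well, 2% charcoal-stripped FBS) were treated with titrated compounds plus 1-alpha,25-dihydroxyvitamin D3 (50 nM or 3 nM final) for 16 h at 37 C. CCF4 beta-lactamase fluorescence was read; Hill fits gave IC50.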

[10] = biological target: Vitamin D3 receptor (Homo sapiens) (UniProt P11473); test: qHTS assay for small molecule agonists of vitamin D receptor signaling (AID 588543);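 note: 0% = DMSO basal and 100% = reference agonist control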
Outline: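 VDR-UAS-bla HEK293T cells, 2000/well, 2% charcoal-stripped FBS; compound titration 16 h at 37 C; CCF4 beta-lactamase ratio read. Normalized to 50 nM 1-alpha,25-dihydroxyvitamin D3 (100%) and DMSO; Hill fit gives EC50, efficacy.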

[11] = qHTS assay for small molecule agonists of retinoid X receptor alpha signaling (AID 588544); conditions: HEK293T RXRa-UAS-bla, beta-lactamase reporter, 18 h; 530 nm emission;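 for activation: 0% = DMSO basal wells and 100% = reference agonist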
[12] = biological target: Retinoic acid receptor RXR-alpha (Homo sapiens) (UniProt P19793); test: as above
[13] = biological target: Thyroid hormone receptor beta (Homo sapiens) (UniProt P10828); test: qHTS assay for small molecule agonists of thyroid hormone receptor beta signaling (AID 588545)
Outline: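 Agonist activity was read as beta-lactamase CCF4 fluorescence (405 ex, 460/530 em), scaled between DMSO (0%) and 10 nM T3 (100%), then Hill-fitted for EC50 and efficacy. HEK 293 TR-UAS-bla cells in 2% charcoal/dextran FBS medium were exposed 18 h at 37 C.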

[14] = biological target: Androgen receptor (Homo sapiens) (UniProt P10275); test: qHTS assay for small molecule agonists of androgen receptor signaling (AID 588515; active = well fitted curve in the direction sought with a large enough effect in the signal ratio, with a control signal flat; the % refers to the signal ratio; note: % is set by controls: 0 for no effect and ±100 for the full control effect); conditions: AR-UAS-bla HEK293, beta-lactamase ratio, agonist 16 h; stronger effect = higher value
Outline: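 EC50 and efficacy came from Hill fits of titrations (up to 92 uM) normalized to 30 nM R1881 as 100% and DMSO as 0%. Compound exposure was 16 h at 37 C on AR-UAS-bla HEK293 cells, with a 405/460/530 nm CCF4 fluorescence read.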

[15] = biological target: Glucocorticoid receptor (Homo sapiens) (UniProt P04150); test: qHTS assay for small molecule agonists of glucocorticoid receptor signaling (AID 588532; active = well fitted curve in the direction sought with a large enough effect in the signal ratio, with a control signal flat; the % refers to the signal ratio;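 note: 100% = dexamethasone at 0.1 µM and 0% = DMSO only wells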); conditions: HeLa MMTV-bla, beta-lactamase ratio, agonist, 18 h; stronger effect = higher value; percent of dexamethasone control, DMSO zero
Outline: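 MMTV-bla HeLa, beta-lactamase reporter; medium with 1% charcoal/dextran-stripped FBS; cpds up to 92 uM, 18 h, 37 C; CCF4 readout 460/530 nm; Hill fit → EC50, efficacy vs 0.1 uM dexamethasone = 100%.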

[16] = biological target: Glucocorticoid receptor (Homo sapiens) (UniProt P04150); test: qHTS assay for small molecule antagonists of glucocorticoid receptor signaling (AID 588533; active = well fitted inhibition curve with a large enough effect in the signal ratio, with a control signal flat, not every such curve was filed as active; the % refers to the signal ratio)
Outline: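 Antagonist-mode qHTS: compound titrations added to GRE-bla HeLa cells, then dexamethasone 2 nM final; 18 h, 37 C. CCF4 FRET fluorescence normalized to dexamethasone and DMSO; IC50 from Hill fit.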

Glucocorticoid receptor (Homo sapiens), sequence (P04150 whole entry, looked up): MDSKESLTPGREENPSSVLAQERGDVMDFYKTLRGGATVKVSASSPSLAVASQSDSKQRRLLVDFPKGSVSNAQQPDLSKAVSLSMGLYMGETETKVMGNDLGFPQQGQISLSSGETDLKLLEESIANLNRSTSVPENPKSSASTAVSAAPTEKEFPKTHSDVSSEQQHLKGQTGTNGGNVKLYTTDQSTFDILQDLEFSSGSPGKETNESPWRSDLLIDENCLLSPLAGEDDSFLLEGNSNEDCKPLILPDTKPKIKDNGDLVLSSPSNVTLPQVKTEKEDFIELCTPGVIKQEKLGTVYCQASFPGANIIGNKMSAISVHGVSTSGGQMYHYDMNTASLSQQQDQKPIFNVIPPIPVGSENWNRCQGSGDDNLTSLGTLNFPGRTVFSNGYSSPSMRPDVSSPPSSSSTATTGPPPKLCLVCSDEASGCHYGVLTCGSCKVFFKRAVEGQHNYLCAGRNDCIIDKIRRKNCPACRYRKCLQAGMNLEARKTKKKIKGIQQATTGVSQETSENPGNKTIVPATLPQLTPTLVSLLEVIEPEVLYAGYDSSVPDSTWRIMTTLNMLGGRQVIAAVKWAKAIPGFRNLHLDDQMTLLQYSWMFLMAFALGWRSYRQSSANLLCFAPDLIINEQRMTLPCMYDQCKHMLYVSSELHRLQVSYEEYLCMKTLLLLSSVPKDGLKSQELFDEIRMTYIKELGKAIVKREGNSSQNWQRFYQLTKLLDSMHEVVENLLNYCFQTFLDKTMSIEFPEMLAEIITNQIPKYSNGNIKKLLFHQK
Androgen receptor (Homo sapiens), sequence (P10275 whole entry, looked up): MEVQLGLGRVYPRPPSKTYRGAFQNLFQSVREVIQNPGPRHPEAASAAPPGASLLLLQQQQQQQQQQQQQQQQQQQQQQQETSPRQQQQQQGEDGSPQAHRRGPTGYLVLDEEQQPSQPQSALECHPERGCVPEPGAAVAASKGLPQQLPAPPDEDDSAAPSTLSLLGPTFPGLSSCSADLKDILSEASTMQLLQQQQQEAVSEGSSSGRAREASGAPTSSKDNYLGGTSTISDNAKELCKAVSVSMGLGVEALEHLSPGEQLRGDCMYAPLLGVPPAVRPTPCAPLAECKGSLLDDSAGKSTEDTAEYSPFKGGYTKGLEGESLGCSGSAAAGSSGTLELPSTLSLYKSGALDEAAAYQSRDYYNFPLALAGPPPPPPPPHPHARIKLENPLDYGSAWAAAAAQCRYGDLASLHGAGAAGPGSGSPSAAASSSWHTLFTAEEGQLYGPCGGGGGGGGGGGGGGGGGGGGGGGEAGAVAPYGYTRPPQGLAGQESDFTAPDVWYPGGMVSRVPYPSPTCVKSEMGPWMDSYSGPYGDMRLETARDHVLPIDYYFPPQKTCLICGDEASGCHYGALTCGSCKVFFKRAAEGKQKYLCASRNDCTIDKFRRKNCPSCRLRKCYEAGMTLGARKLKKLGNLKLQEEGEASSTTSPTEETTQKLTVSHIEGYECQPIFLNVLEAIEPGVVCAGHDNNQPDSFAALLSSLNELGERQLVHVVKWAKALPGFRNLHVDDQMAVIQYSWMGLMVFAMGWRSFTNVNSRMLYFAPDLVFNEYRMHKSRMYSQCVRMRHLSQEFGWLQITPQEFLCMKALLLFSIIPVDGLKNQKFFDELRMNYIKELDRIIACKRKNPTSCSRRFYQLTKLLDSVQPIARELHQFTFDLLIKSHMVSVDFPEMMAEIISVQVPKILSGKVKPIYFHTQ
Bile acid receptor (Homo sapiens), sequence (Q96RI1 whole entry, looked up): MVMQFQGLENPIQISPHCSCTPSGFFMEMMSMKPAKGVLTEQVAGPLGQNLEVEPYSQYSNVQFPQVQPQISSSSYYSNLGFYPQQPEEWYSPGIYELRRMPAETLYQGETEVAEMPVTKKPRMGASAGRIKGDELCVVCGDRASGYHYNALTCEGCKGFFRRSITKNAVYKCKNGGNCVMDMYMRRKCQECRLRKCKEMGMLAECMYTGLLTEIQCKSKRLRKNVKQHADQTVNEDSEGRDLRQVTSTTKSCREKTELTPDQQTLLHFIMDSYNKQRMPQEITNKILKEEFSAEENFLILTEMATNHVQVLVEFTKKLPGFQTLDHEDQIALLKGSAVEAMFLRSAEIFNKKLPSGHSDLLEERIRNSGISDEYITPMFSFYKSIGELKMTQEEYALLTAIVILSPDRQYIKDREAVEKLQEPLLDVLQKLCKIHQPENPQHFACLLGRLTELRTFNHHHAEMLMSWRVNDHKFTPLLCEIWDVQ
Estrogen receptor (Homo sapiens), sequence (P03372 whole entry, looked up): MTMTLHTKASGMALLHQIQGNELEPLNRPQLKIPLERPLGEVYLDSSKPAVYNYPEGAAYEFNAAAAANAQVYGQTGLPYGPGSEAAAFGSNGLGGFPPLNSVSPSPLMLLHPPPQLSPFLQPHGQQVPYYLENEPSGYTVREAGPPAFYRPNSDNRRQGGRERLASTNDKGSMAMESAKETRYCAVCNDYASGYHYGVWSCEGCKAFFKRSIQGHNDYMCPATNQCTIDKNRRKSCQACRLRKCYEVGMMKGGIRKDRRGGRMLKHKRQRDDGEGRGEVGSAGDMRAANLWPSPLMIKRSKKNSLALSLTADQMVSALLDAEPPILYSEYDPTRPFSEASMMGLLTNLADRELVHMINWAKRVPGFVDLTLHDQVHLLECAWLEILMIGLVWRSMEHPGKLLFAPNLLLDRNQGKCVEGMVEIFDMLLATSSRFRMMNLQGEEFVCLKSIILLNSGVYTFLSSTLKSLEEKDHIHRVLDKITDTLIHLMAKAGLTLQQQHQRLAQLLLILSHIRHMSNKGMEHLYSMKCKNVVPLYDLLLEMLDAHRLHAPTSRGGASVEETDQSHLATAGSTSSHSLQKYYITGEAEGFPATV
Thyroid hormone receptor beta (Homo sapiens), sequence (P10828 whole entry, looked up): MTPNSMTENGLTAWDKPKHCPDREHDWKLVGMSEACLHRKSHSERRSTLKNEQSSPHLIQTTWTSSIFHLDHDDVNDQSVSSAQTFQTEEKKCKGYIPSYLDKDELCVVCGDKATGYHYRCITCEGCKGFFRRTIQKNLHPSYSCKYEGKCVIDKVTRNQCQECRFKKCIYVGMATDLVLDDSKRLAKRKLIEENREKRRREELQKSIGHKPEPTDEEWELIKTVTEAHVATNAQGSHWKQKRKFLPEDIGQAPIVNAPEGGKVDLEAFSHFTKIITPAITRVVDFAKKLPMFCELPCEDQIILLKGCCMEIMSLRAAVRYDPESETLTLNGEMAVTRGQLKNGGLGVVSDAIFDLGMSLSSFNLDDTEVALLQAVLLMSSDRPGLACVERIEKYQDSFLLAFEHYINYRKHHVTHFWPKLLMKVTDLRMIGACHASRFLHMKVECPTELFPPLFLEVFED
Retinoic acid receptor RXR-alpha (Homo sapiens), sequence (P19793 whole entry, looked up): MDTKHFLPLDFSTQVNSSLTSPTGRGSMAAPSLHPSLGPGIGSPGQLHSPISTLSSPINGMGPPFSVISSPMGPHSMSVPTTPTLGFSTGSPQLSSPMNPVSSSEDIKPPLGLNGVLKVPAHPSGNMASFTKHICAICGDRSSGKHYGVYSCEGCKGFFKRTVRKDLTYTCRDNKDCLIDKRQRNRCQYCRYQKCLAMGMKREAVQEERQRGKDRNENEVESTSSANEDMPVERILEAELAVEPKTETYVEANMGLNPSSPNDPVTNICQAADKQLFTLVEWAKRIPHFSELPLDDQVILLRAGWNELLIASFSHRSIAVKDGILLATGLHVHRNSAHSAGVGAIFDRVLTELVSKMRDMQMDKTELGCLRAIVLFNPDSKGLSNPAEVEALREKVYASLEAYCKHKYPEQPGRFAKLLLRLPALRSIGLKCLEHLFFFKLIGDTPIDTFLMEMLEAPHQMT
Vitamin D3 receptor (Homo sapiens), sequence (P11473 whole entry, looked up): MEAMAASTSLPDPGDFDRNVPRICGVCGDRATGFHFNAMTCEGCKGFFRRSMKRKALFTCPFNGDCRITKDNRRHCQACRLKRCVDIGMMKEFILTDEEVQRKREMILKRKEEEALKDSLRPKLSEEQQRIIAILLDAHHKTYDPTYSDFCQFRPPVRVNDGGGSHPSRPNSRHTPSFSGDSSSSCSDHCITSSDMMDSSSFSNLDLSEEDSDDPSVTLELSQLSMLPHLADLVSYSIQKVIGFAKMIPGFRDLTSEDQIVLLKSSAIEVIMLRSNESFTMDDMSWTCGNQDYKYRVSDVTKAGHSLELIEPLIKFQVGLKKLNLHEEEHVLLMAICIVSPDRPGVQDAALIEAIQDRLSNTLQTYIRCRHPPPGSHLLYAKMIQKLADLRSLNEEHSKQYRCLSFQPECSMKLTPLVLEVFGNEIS
Peroxisome proliferator-activated receptor gamma (Homo sapiens), sequence (P37231 whole entry, looked up): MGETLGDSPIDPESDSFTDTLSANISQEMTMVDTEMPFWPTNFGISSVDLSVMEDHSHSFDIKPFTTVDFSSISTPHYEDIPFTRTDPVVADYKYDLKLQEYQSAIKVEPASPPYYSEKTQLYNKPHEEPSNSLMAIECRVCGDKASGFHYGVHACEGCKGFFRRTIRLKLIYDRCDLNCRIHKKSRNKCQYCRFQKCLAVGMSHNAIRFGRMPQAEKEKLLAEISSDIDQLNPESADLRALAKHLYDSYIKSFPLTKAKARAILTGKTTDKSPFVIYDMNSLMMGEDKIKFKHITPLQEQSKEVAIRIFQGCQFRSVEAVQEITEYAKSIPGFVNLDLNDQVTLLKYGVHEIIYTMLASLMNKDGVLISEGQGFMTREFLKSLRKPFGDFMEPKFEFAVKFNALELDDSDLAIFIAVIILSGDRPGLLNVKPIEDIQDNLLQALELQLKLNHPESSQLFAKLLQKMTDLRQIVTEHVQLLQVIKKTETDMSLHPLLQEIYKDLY

O=[N+]([O-])c1c(Cl)c(Cl)cc(Cl)c1Cl
inactive: Potency [1] | outcome [2] | outcome [3] | outcome [4] | Potency [6] | outcome [7] | Potency [9] | outcome [10] | Potency [12] | outcome [13]
active: Potency [8] 15.8 µM
-2.76%: max response [11]
-4.54%: max response [5]

O=[N+]([O-])c1cc([N+](=O)[O-])c2ccccc2c1
-2.69%: max response [11]
inactive: activation [14] -1.64% | activation [15] -0.539% | outcome [4] | Potency [6] | outcome [7] | Potency [8] | Potency [9] | outcome [10] | Potency [12] | outcome [13]
44.3%: max response [5]

CCO/N=C(\CC)C1=C(O)CC(c2c(C)cc(C)cc2C)CC1=O (stereo not drawn)
11.4%: max response [5]
inactive: outcome [2] | activation [14] -1.77% | outcome [3] | activation [15] -3.56% | Potency [16] | outcome [4] | Potency [6] | Potency [8] | Potency [9] | outcome [10] | outcome [13]

C=CCC1=C(C)C(OC(=O)C2C(C=C(C)C)C2(C)C)CC1=O (stereo not drawn)
inactive: Potency [1] | outcome [2] | activation [15] 11.4% and 2.61% | Potency [16] | outcome [7] | Potency [8] | Potency [9] | outcome [10] | Potency [12] | outcome [13]
-5.66%: max response [11]

CC(C)(O)C(=O)Nc1ccc([N+](=O)[O-])c(C(F)(F)F)c1
11.6%: max response [11]
inactive: Potency [1] | outcome [2] | outcome [10] | Potency [12] | outcome [13]

Nc1ccc(Cl)cc1
inactive: Potency [1] | outcome [2] | Potency [16] | outcome [4] | outcome [13]

CCCN(CCC)c1c([N+](=O)[O-])cc(S(N)(=O)=O)cc1[N+](=O)[O-]
53.5%: max response [5]
-0.936%: max response [11]
inactive: outcome [2] | outcome [3] | activation [15] -3.33% | outcome [4] | Potency [6] | outcome [10] | Potency [12]

Nc1c(Cl)c(Cl)c(Cl)c(Cl)c1Cl
-5.48%: max response [11]
inactive: activation [14] 1.01% | outcome [4] | Potency [6] | outcome [7] | Potency [8] | Potency [9] | outcome [10] | Potency [12]
13.6%: max response [5]

COCCOCCO
0.722%: max response [11]
inactive: Potency [1] | outcome [2] | outcome [4] | Potency [6] | outcome [7] | Potency [8] | Potency [9] | outcome [10] | Potency [12] | outcome [13]
-0.0574%: max response [5]

Nc1ccc(N=Nc2ccccc2)cc1
inactive: outcome [3] | activation [15] -2.94% | Potency [16] | outcome [4] | Potency [6] | outcome [7] | Potency [8] | Potency [9] | outcome [10] | Potency [12] | outcome [13]
-10.7%: max response [11]
4.67%: max response [5]
